Data as given in the supplement of paper PMC10849652.
About 8,800 targets were measured; listed, in parts, are those with a hit and a random draw of the rest. About 0.5% of all pairs of compound and target were hits.

Assays:
Assay in all cases: log2 fold change, soluble protein after heating vs DMSO (PISA); higher = thermal stabilisation; K562 lysate, 10 uM; active = over 0.2 and 3.5 SD of the protein, either way, in both replicates (recomputed)
[1] = compound: CS(=O)(=O)CCNCc1ccc(-c2ccc3ncnc(Nc4ccc(OCc5cccc(F)c5)c(Cl)c4)c3c2)o1 [lapatinib]
Outline: (§1)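 Dounce homogenisation of K562 pellets in PBS pH 7.4 with 1 mM MgCl2 produced a crude extract, used at 1 mg/mL protein. Exposure to 10 μM compound lasted 30 min, and aliquots were then heated for 3 min across 48°C-58°C, pooled and brought to 0.5% NP-40 at 4°C. The supernatant after 21,000xg for 90 min was quantified by TMTpro 16plex LC-MS/MS with channel sums equalised. Duplicate values are given as log-two fold change in thermal stability relative to solvent controls.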

[2] = compound: CS(=O)(=O)N1CCN(Cc2cc3nc(-c4cccc5[nH]ncc45)nc(N4CCOCC4)c3s2)CC1 [pictilisib]
Outline: as §1

[3] = compound: C[C@@H](Oc1cc(-c2cnn(C3CCNCC3)c2)cnc1N)c1c(Cl)ccc(F)c1Cl [crizotinib]
Outline: as §1

[4] = compound: C[C@H](C1=CC=C(C=C1)C(=O)NC2=C3C=CNC3=NC=C2)N
Outline: as §1

[5] = compound: C[C@H](Nc1ncnc2nc[nH]c12)c1cc2cccc(Cl)c2c(=O)n1-c1ccccc1 [duvelisib]
Outline: as §1

[6] = compound: Cc1cc(Nc2cc(CN3CCOCC3)c3nc(C)c(Cc4ccc(Cl)cc4F)n3n2)n[nH]1 [gandotinib]
Outline: as §1

[7] = compound: Cc1cc(Nc2cc(N3CCN(C)CC3)nc(Sc3ccc(NC(=O)C4CC4)cc3)n2)n[nH]1 [tozasertib]
Outline: as §1

[8] = compound: Cc1ccc(-n2nc(C(C)(C)C)cc2NC(=O)Nc2ccc(OCCN3CCOCC3)c3ccccc23)cc1 [doramapimod]
Outline: as §1

[9] = compound: Cc1ccc(NC(=O)c2ccc(CN3CC[C@H](N(C)C)C3)c(C(F)(F)F)c2)cc1Nc1nccc(-c2cncnc2)n1 [bafetinib]
Outline: as §1

[10] = compound: Cc1cccc(CC(=O)N2CCc3c2ccc(-c2cn(C)c4ncnc(N)c24)c3F)n1
Outline: as §1

Measured: log2 fold change

NEBL isoform 2 (UniProt O76041)
inactive: [1] 0.003 | [2] 0.044 | [3] 0.059 | [4] -0.135 | [5] -0.046 | [6] 0.094 | [7] -0.018 | [8] -0.018 | [9] 0.105 | [10] 0.073

OSGEP (UniProt Q9NPF4)
Sequence of UniProt Q9NPF4 (Q9NPF4 whole entry, looked up): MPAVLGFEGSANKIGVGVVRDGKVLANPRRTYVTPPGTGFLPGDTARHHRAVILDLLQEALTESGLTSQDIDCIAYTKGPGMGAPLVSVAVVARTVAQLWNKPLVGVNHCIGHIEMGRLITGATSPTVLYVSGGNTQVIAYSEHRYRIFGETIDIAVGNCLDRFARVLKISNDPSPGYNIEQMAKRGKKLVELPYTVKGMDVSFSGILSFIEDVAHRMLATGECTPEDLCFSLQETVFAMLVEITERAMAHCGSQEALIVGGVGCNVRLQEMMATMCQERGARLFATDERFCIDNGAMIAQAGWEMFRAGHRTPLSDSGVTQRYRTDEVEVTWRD
inactive: [1] -0.011 | [2] -0.025 | [3] -0.006 | [4] -0.07 | [5] -0.037 | [6] -0.024 | [7] 0.043 | [8] -0.035 | [9] -0.008 | [10] 0.033

NUP188 (UniProt Q5SRE5)
inactive: [1] -0.063 | [2] -0.04 | [3] -0.05 | [4] -0.024 | [5] 0.004 | [6] -0.127 | [7] -0.012 | [8] -0.034 | [9] -0.031 | [10] 0.039

NFAT5 isoform 5 (UniProt O94916)
inactive: [1] 0.033 | [2] -0.002 | [3] 0.053 | [4] -0.053 | [5] -0.041 | [6] 0.045 | [7] -0.039 | [8] 0.007 | [9] -0.041 | [10] 0.008

MTHFD1L (UniProt B7ZM99)
inactive: [1] -0.075 | [2] -0.036 | [3] -0.036 | [4] 0.017 | [5] 0.026 | [6] -0.039 | [7] 0.002 | [8] 0.035 | [9] -0.054 | [10] 0.018

PARD3 (UniProt Q8TEW0)
inactive: [1] -0.143 | [2] -0.155 | [3] -0.096 | [4] 0.014 | [5] -0.102 | [6] 0.122 | [7] 0.064 | [8] -0.058 | [9] -0.054 | [10] 0.069

NPM3 (UniProt O75607)
inactive: [1] 0.087 | [2] 0.053 | [3] -0.02 | [4] -0.201 | [5] 0.014 | [6] 0.068 | [7] -0.036 | [8] 0.027 | [9] 0.04 | [10] 0.164

OGFR (UniProt Q9NZT2)
Sequence of UniProt Q9NZT2 (Q9NZT2 whole entry, looked up): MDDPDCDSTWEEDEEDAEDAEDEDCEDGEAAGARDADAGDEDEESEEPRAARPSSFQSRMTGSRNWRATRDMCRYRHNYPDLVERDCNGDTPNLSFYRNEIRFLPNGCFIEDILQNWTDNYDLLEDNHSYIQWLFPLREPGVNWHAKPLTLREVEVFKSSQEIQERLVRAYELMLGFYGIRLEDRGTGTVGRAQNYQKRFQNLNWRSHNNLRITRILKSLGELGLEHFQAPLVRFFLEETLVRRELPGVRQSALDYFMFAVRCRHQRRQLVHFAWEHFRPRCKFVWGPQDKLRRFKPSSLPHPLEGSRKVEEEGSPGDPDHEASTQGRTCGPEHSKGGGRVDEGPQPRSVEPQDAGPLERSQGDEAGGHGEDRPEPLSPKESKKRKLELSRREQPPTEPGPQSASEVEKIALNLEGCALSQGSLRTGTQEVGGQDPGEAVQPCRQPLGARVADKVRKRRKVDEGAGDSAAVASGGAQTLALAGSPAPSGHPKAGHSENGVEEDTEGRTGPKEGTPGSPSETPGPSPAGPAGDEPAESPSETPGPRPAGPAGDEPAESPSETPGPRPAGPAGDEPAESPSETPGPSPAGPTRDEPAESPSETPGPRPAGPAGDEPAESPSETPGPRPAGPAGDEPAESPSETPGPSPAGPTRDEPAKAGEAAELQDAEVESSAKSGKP
inactive: [1] 0.014 | [2] -0.012 | [3] 0.052 | [4] 0.128 | [5] -0.008 | [6] -0.062 | [7] -0.043 | [8] -0.012 | [9] 0.043 | [10] -0.037

NTPCR (UniProt Q9BSD7)
inactive: [1] -0.003 | [2] -0.028 | [3] -0.071 | [4] 0.031 | [5] -0.003 | [6] -0.094 | [7] -0.028 | [8] 0.011 | [9] -0.044 | [10] -0.052

MYOM1 (UniProt P52179)
inactive: [1] 0.099 | [2] 0.009 | [3] 0.054 | [4] -0.082 | [5] -0.02 | [6] 0.065 | [7] -0.137 | [8] -0.436 | [9] -0.252 | [10] 0.05

NUP98 (UniProt P52948)
inactive: [1] 0.007 | [2] -0.041 | [3] 0.017 | [4] -0.014 | [5] -0.04 | [6] 0.01 | [7] -0.033 | [8] -0.024 | [9] -0.024 | [10] 0.043

MTA2 (UniProt O94776)
inactive: [1] -0.003 | [2] 0.017 | [3] 0 | [4] 0.013 | [5] 0 | [6] -0.033 | [7] -0.016 | [8] 0.031 | [9] -0.009 | [10] 0.021

OTC (UniProt P00480)
inactive: [1] -0.118 | [2] -0.026 | [3] -0.273 | [5] 0.159 | [6] -0.003 | [7] 0.161 | [8] 0.168 | [9] -0.412 | [10] 0.377
active: [4] -4.33

MT-ND1 (UniProt P03886)
inactive: [1] -0.025 | [2] -0.03 | [3] -0.062 | [5] -0.052 | [6] 0.061 | [7] -0.074 | [8] 0.041 | [9] 0.022 | [10] 0.007
active: [4] -0.342

NUF2 (UniProt Q9BZD4)
inactive: [1] -0.002 | [2] -0.028 | [3] -0.024 | [4] -0.023 | [5] -0.019 | [6] -0.103 | [7] 0.023 | [8] 0.008 | [9] -0.087 | [10] 0.053

MRPS12 (UniProt O15235)
inactive: [1] 0.006 | [2] -0.024 | [3] -0.019 | [4] 0.003 | [5] -0.022 | [6] -0.022 | [7] 0.048 | [8] 0.03 | [9] 0.036 | [10] -0.003

NPLOC4 isoform 2 (UniProt Q8TAT6)
inactive: [1] 0.022 | [2] 0.003 | [3] -0.023 | [4] -0.087 | [5] 0.01 | [6] 0.046 | [7] -0.003 | [8] 0.056 | [9] -0.019 | [10] 0.007

NEK7 (UniProt Q8TDX7)
inactive: [1] -0.035 | [2] -0.018 | [3] -0.045 | [4] -0.062 | [5] -0.026 | [6] -0.031 | [7] -0.022 | [8] 0.016 | [9] -0.026 | [10] 0.15

MYH11 isoform 2 (UniProt P35749)
Sequence of UniProt P35749 (P35749 whole entry, looked up): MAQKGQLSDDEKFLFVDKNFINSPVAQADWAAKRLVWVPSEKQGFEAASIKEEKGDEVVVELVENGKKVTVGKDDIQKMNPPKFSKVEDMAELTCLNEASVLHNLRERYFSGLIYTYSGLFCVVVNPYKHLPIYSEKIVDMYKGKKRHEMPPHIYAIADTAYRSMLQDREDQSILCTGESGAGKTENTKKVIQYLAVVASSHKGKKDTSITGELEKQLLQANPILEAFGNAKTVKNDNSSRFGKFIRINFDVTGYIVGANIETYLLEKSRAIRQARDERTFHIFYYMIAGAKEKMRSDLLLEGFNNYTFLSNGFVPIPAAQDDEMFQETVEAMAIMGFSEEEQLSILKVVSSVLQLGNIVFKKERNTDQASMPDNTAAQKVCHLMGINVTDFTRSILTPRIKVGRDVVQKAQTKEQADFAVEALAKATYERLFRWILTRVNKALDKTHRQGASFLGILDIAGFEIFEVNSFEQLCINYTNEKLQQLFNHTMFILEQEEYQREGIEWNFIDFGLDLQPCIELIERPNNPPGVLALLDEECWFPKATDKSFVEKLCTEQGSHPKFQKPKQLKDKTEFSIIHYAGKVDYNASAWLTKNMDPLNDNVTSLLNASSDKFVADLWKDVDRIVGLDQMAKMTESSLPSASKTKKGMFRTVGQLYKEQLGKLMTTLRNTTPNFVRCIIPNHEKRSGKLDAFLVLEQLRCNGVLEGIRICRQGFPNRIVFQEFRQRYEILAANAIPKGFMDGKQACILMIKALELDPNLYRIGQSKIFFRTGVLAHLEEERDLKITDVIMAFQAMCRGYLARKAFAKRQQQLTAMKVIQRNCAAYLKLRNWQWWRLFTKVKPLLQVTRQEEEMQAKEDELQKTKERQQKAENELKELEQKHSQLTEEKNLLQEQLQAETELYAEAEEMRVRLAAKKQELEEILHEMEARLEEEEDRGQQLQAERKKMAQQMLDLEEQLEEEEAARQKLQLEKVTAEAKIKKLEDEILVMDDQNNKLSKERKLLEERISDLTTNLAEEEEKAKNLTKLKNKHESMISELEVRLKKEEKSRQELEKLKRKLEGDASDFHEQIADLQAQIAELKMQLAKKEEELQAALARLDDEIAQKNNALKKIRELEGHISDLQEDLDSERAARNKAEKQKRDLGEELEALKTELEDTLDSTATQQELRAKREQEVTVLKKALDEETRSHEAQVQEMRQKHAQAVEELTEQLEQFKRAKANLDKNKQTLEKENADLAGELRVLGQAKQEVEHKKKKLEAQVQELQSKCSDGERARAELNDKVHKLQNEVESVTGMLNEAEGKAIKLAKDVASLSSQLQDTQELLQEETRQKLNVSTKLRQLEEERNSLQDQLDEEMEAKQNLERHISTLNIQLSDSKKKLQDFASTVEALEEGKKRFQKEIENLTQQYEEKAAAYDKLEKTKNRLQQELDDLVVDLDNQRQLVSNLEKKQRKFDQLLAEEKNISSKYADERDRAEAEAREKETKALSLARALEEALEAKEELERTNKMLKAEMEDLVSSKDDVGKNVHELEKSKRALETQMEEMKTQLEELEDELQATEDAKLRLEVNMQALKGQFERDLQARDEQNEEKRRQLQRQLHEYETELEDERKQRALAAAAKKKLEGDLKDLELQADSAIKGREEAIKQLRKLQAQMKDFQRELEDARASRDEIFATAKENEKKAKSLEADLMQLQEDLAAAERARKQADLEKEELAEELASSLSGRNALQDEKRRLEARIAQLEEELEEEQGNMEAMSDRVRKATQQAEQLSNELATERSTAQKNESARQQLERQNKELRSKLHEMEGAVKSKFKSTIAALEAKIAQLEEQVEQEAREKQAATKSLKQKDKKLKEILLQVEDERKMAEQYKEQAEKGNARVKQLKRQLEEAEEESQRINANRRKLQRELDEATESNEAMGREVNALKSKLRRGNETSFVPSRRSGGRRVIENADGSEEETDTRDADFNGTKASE
active: [4] 0.279
inactive: [1] 0.075 | [2] -0.002 | [3] 0.054 | [5] 0.055 | [6] -0.004 | [7] 0.031 | [8] -0.044 | [9] 0.303 | [10] -0.018

NCAPG2 (UniProt Q86XI2)
inactive: [1] -0.062 | [2] -0.006 | [3] -0.048 | [4] -0.108 | [5] -0.052 | [6] -0.011 | [7] 0.023 | [8] 0.062 | [9] -0.074 | [10] 0.143

MYO10 (UniProt Q9HD67)
Sequence of UniProt Q9HD67 (Q9HD67 whole entry, looked up): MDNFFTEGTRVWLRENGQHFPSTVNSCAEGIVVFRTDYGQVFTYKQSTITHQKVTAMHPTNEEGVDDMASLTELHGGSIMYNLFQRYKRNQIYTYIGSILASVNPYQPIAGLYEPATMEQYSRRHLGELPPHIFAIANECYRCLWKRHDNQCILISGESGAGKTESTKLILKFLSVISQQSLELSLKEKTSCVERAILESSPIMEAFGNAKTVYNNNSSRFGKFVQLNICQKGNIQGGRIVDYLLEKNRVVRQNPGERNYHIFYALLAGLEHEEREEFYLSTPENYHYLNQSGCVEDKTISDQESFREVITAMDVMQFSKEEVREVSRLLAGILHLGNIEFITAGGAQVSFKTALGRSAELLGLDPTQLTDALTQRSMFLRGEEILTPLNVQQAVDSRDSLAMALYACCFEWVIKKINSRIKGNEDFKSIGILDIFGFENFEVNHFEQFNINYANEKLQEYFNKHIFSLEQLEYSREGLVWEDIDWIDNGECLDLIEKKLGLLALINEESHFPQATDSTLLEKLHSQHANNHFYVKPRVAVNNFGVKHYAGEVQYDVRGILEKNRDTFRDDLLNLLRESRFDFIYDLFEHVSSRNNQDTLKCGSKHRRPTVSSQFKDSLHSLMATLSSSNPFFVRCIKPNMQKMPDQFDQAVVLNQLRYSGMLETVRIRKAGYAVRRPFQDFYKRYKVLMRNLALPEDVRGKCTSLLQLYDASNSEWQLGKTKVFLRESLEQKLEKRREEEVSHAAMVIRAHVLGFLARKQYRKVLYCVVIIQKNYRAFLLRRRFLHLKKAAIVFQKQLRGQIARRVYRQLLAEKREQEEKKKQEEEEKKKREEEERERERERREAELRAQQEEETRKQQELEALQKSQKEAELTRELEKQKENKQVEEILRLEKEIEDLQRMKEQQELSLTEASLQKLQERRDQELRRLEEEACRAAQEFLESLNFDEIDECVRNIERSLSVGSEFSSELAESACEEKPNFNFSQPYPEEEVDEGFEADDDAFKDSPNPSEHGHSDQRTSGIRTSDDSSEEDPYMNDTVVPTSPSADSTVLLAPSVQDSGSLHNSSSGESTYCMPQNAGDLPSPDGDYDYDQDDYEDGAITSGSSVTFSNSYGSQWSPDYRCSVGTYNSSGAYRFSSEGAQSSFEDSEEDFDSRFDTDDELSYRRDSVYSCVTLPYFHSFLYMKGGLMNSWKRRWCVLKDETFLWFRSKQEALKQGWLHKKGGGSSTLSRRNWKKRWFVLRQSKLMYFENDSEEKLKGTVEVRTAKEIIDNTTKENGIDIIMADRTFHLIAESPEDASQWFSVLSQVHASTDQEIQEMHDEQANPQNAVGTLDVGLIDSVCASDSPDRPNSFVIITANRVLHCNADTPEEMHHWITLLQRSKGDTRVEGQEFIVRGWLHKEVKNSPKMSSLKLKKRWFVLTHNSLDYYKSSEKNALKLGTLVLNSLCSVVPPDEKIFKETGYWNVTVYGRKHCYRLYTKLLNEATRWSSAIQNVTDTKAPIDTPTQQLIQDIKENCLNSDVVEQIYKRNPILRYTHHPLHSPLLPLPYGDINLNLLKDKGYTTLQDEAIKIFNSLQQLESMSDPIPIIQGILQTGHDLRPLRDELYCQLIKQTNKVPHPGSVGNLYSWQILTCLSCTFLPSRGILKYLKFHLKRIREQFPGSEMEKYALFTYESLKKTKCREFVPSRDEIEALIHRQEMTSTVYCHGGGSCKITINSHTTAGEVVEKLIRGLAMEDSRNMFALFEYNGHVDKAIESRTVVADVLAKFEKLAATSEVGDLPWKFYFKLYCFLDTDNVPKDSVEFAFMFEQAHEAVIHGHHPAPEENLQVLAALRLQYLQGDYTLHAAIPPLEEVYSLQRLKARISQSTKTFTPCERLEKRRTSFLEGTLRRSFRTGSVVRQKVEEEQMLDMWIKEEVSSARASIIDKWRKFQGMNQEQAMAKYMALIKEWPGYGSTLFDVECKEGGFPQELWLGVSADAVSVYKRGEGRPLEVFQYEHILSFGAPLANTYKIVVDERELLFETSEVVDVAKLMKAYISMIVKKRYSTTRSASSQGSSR
inactive: [2] 0.076 | [3] -0.042 | [6] -0.016 | [8] -0.321 | [9] -0.456 | [10] -0.029
active: [4] 0.696

NEXN (UniProt Q0ZGT2)
inactive: [1] 0.066 | [2] -0.137 | [4] -0.239 | [5] -0.088 | [6] 0.172 | [7] -0.237 | [9] 0.043 | [10] 0.198

MYBL2 (UniProt P10244)
inactive: [3] -0.018 | [4] 0.181 | [5] -0.011 | [6] -0.286 | [7] 0.001 | [8] 0.017 | [10] -0.184

NAA16 (UniProt Q6N069)
inactive: [1] 0.048 | [2] -0.108 | [5] 0.029 | [7] -0.016 | [9] 0.022
